Data: PubChem BioAssay (NCATS)
Several values for one entry are separate records, joined by “and”; a condition that tells them apart may be missing. Equal entries are not always repeated. Inconclusive results are not listed. Entries that show only a call come without a potency. Activity calls are given as the source filed them. Unless noted, calls follow the shape of the full dose curve.

Assays:
[1] = biological target: Bile acid receptor (Homo sapiens) (UniProt Q96RI1); test: qHTS assay for small molecule antagonists of farnesoid X receptor signaling (AID 588526)
Method in brief: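 Concentration-response titrations were fitted to the Hill equation for half-maximal inhibition and maximal response, with data normalised to 50 uM chenodeoxycholic acid and DMSO control wells. Cells: FXR-UAS-bla HEK293T, dialyzed FBS.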

[2] = biological target: Glucocorticoid receptor (Homo sapiens) (UniProt P04150); test: qHTS assay for small molecule agonists of glucocorticoid receptor signaling (AID 588532; active = well fitted curve in the direction sought with a large enough effect in the signal ratio, with a control signal flat; the % refers to the signal ratio); conditions: HeLa MMTV-bla, beta-lactamase ratio, agonist, 18 h; stronger effect = higher value; percent of dexamethasone control, DMSO zero
Method in brief: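 Titration series, up to 92 uM, applied to GRE-bla HeLa cells for 18 h at 37 C. Detection by CCF4 FRET substrate after 2 h at RT.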

[3] = biological target: Glucocorticoid receptor (Homo sapiens) (UniProt P04150); test: qHTS assay for small molecule antagonists of glucocorticoid receptor signaling (AID 588533; active = well fitted inhibition curve with a large enough effect in the signal ratio, with a control signal flat, not every such curve was filed as active; the % refers to the signal ratio;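 also: cells stimulated with 2 nM dexamethasone as agonist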)
Method in brief: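 Antagonist-mode qHTS: compound titrations added to GRE-bla HeLa cells, then dexamethasone 2 nM final; 18 h, 37 C. CCF4 FRET fluorescence normalized to dexamethasone and DMSO; IC50 from Hill fit.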

[4] = qHTS assay for small molecule antagonists of peroxisome proliferator-activated receptor delta signaling (AID 588535; active = well fitted inhibition curve with a large enough effect in the signal ratio, with a control signal flat, not every such curve was filed as active; the % refers to the signal ratio;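 as to max response: cells co-treated with a PPAR-delta agonist as stimulator during compound exposure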); conditions: HEK293T PPARd-UAS-bla, beta-lactamase FRET ratio, 18 h; 460 nm channel
Method in brief: (§1)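 GeneBLAzer PPAR-delta-UAS-bla HEK293T cells in medium with 2% charcoal/dextran FBS were preincubated 5 hrs at 37 C, then given compounds, incubated 18 hrs at 37 C, and read by CCF4 beta-lactamase fluorescence; IC50 from Hill fits.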

[5] = biological target: Peroxisome proliferator-activated receptor delta (Homo sapiens) (UniProt Q03181); test: as above
Method in brief: as §1

[6] = biological target: Peroxisome proliferator-activated receptor gamma (Homo sapiens) (UniProt P37231); test: qHTS assay for small molecule agonists of peroxisome proliferator-activated receptor gamma signaling (AID 588536; active = well fitted curve in the direction sought with a large enough effect in the signal ratio, with a control signal flat, not every such curve was filed as active; the % refers to the signal ratio)
Method in brief: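 PPAR-gamma-UAS-bla HEK293 cells in medium with 1% charcoal/dextran-treated FBS were exposed to compounds for 16 h at 37 C. Beta-lactamase activity was read with CCF4 substrate (405 nm excitation, 460/530 nm emission).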

[7] = biological target: Peroxisome proliferator-activated receptor gamma (Homo sapiens) (UniProt P37231); test: qHTS assay for small molecule antagonists of peroxisome proliferator-activated receptor gamma signaling (AID 588537; active = well fitted inhibition curve with a large enough effect in the signal ratio, with a control signal flat, not every such curve was filed as active; the % refers to the signal ratio;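 also: reporter cells co-stimulated with 50 nM rosiglitazone agonist during compound treatment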)
Method in brief: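 PPAR-gamma-UAS-bla HEK293 cells (3000/well, 1% charcoal/dextran-stripped FBS) were preincubated 6-6.5 h at 37 C, given titrated compounds, then stimulated with 50 nM rosiglitazone for 16 h. Beta-lactamase activity was read with CCF4 dye; IC50 came from Hill fits.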

[8] = biological target: Vitamin D3 receptor (Homo sapiens) (UniProt P11473); test: qHTS assay for small molecule antagonists of vitamin D receptor signaling (AID 588541);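 also: receptor activated by calcitriol during compound treatment; series mostly up to about 77 µM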
Method in brief: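 VDR-UAS-bla HEK293T cells (2000/well, 2% charcoal-stripped FBS) were treated with titrated compounds plus 1-alpha,25-dihydroxyvitamin D3 (50 nM or 3 nM final) for 16 h at 37 C. CCF4 beta-lactamase fluorescence was read; Hill fits gave IC50.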

[9] = biological target: Vitamin D3 receptor (Homo sapiens) (UniProt P11473); test: qHTS assay for small molecule agonists of vitamin D receptor signaling (AID 588543)
Method in brief: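 β-lactamase reporter, VDR-UAS-bla HEK293T, agonist mode. Cells plated 5 h at 37 °C, compound titration 16 h at 37 °C, CCF4 dye 2 h RT, ratio 460/530 nm. Hill fit → EC50, efficacy vs 50 nM 1α,25-(OH)2D3.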

[10] = qHTS assay for small molecule agonists of retinoid X receptor alpha signaling (AID 588544); conditions: HEK293T RXRa-UAS-bla, beta-lactamase reporter, 18 h; 530 nm emission
[11] = biological target: Retinoic acid receptor RXR-alpha (Homo sapiens) (UniProt P19793); test: as above
[12] = biological target: Thyroid hormone receptor beta (Homo sapiens) (UniProt P10828); test: qHTS assay for small molecule agonists of thyroid hormone receptor beta signaling (AID 588545)
Method in brief: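 HEK 293 TR-UAS-bla; agonist mode; 18 hrs, 37 C; CCF4, ex 405/em 460 and 530 nm; norm. T3 10 nM = 100%, DMSO = 0%; Hill fit → EC50, efficacy.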

[13] = qHTS assay for small molecule antagonists of retinoid X receptor alpha signaling (AID 588546; active = well fitted inhibition curve with a large enough effect in the signal ratio, with a control signal flat, not every such curve was filed as active; the % refers to the signal ratio;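 also: cells stimulated with 9-cis-retinoic acid as agonist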); conditions: HEK293T RXRa-UAS-bla, beta-lactamase ratio, antagonist mode; measured here: W530 green channel, cytotoxicity proxy
Method in brief: (§2)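 Beta-lactamase reporter inhibition, read as CCF4 fluorescence ratio (ex 405, em 460/530 nm) after 2 h at RT. HEK293T UAS-bla cells, 2500/well, were stimulated with 9-cis-RA at 500 or 100 nM final alongside test compound for 18 h at 37 C.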

[14] = biological target: Retinoic acid receptor RXR-alpha (Homo sapiens) (UniProt P19793); test: as above; conditions: HEK293T RXRa-UAS-bla, beta-lactamase ratio, antagonist mode
Method in brief: as §2

[15] = biological target: Thyroid hormone receptor beta (Homo sapiens) (UniProt P10828); test: qHTS assay for small molecule antagonists of thyroid hormone receptor beta signaling (AID 588547; active = well fitted inhibition curve with a large enough effect in the signal ratio, with a control signal flat, not every such curve was filed as active; the % refers to the signal ratio;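 also: cells stimulated with 0.4 nM T3 agonist during compound exposure; series mostly up to about 77 µM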); conditions: TR-UAS-bla HEK293, beta-lactamase ratio, antagonist mode, 18 h
Method in brief: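 TR-UAS-bla GripTite HEK293 cells in 2% charcoal/dextran FBS medium were preincubated 4 h at 37 C, given compound (0.59 nM to 92 uM) plus 0.4 nM T3 (final) for 18 h, then CCF4 for 2 h at RT; Hill fit gave IC50.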

[16] = biological target: Voltage-gated inwardly rectifying potassium channel KCNH2 (Homo sapiens) (UniProt Q12809); test: qHTS Assay for Small Molecule Inhibitors of the Human hERG Channel Activity (AID 588834; active = well fitted inhibition curve with a large enough effect;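 also: top concentration of the series differs between compounds; lower thallium flux fluorescence means stronger hERG block; nearly all actives have a fitted effect of over 50% in size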)
Method in brief: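 Concentration-response qHTS measuring drop in thallium-sensitive dye signal. U2OS cells carrying BacMam hERG; compound exposure ~10 min, then stimulation buffer and 2 min read at 1 sec intervals.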

[17] = qHTS assay for small molecule activators of the p53 signaling pathway (AID 651743; active = well fitted activation curve with a large enough effect in the signal ratio, not every such curve was filed as active; the % refers to the signal ratio; also: series mostly up to about 92 µM); conditions: HCT-116 p53RE-bla, beta-lactamase FRET ratio, 16 h; stronger effect = higher value
Method in brief: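 p53RE-bla HCT-116 cells with a stably integrated beta-lactamase reporter under p53 response elements were plated, rested 5 hours at 37 C/5% CO2, then exposed to compounds in DMSO for 16 hours at 37 C. LiveBLAzer B/G FRET substrate was read after 2 hours at room temperature.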

[18] = qHTS assay for small molecule disruptors of the mitochondrial membrane potential - 1 hr assay (AID 651754); also: nearly all actives have a fitted effect of over 35% in size
Method in brief: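 HepG2 cells, attached overnight at 37C, were exposed to compound or DMSO vehicle for 1 hr at 37C, 5% CO2, then stained with Mito-MPS dye for 30 min. Red aggregate versus green monomer fluorescence reports membrane potential.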

[19] = qHTS assay for small molecule agonists of the antioxidant response element (ARE) signaling pathway (AID 651741; active = well fitted activation curve with a large enough effect in the signal ratio; the % refers to the signal ratio; also: potency is read from the fitted curve at half-maximal effect)
Method in brief: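 ARE-bla HepG2 cells (beta-lactamase reporter under ARE control) were plated at 2,000 cells/well, preincubated 5 h at 37 C/5% CO2, then treated with DMSO-dissolved compounds for 16 h at 37 C; LiveBLAzer B/G FRET substrate added, fluorescence read after 2 h at room temperature.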

[20] = qHTS assay for small molecule activators of the nuclear factor-kappa B (NF-kB) signaling pathway (AID 651749; active = well fitted activation curve with a large enough effect in the signal ratio; the % refers to the signal ratio; also: series mostly up to about 77 µM); conditions: NF-kB-bla ME-180 cells, beta-lactamase FRET ratio, 16 h; stronger effect = higher value
Method in brief: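 ME-180 cells stably carrying a beta-lactamase reporter under an NF-kB response element were exposed to compound or DMSO vehicle for 16 hr at 37C, 5% CO2. Pathway activation was read by FRET, since reporter expression disrupts FRET.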

Voltage-gated inwardly rectifying potassium channel KCNH2 (Homo sapiens), sequence (Q12809 whole entry, looked up): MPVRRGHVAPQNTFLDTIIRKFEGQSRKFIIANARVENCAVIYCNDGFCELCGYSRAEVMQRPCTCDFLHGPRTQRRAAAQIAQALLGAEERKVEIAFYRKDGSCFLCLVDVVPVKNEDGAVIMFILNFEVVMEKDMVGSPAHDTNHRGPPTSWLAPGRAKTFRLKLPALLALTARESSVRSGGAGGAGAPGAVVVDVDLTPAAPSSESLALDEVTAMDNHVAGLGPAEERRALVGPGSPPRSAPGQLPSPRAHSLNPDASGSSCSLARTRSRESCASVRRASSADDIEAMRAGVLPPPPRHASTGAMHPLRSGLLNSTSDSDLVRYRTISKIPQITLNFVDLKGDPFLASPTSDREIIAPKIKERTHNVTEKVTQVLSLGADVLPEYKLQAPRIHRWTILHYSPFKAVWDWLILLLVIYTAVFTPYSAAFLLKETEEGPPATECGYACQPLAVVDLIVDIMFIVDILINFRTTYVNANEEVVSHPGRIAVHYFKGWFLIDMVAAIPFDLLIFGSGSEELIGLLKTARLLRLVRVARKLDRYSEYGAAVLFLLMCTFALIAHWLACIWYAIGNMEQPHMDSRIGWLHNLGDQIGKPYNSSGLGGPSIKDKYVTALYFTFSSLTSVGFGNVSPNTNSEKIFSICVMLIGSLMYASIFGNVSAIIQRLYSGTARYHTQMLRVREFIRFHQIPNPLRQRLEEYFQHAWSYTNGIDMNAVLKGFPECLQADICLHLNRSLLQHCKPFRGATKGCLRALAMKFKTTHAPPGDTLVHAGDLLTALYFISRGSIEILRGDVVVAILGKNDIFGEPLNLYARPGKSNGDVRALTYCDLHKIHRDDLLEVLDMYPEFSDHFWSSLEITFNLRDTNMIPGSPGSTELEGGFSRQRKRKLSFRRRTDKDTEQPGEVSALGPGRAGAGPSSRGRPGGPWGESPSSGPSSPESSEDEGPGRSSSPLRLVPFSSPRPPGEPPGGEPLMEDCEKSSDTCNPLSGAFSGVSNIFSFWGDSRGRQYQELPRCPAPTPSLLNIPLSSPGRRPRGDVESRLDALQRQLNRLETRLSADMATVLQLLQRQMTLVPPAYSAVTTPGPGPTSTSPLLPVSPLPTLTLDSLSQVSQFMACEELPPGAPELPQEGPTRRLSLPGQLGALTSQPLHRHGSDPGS
Bile acid receptor (Homo sapiens), sequence (Q96RI1 whole entry, looked up): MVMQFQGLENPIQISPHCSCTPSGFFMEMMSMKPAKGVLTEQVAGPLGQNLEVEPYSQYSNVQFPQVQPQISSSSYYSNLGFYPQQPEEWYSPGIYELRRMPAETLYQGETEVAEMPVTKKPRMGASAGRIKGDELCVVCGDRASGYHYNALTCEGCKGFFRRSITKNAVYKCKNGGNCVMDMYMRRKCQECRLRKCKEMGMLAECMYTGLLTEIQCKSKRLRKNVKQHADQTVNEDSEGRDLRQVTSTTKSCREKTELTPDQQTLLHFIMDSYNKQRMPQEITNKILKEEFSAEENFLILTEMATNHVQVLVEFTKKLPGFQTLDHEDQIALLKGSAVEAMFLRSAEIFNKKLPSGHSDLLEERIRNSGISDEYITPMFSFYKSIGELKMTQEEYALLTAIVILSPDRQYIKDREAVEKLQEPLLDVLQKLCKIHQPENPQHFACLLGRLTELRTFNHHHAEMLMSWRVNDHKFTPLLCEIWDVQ
Thyroid hormone receptor beta (Homo sapiens), sequence (P10828 whole entry, looked up): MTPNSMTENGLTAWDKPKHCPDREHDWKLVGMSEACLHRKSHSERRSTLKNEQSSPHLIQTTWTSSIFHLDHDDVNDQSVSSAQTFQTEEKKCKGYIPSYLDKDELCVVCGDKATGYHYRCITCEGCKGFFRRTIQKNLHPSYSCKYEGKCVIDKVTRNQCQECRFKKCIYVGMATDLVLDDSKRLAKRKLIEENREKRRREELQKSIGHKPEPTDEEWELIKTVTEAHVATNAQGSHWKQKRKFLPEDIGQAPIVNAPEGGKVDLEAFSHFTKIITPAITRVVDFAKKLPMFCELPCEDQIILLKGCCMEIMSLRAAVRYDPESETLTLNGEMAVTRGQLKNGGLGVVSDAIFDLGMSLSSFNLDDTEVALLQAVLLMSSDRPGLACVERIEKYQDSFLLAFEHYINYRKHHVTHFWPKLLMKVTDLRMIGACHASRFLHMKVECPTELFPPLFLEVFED
Retinoic acid receptor RXR-alpha (Homo sapiens), sequence (P19793 whole entry, looked up): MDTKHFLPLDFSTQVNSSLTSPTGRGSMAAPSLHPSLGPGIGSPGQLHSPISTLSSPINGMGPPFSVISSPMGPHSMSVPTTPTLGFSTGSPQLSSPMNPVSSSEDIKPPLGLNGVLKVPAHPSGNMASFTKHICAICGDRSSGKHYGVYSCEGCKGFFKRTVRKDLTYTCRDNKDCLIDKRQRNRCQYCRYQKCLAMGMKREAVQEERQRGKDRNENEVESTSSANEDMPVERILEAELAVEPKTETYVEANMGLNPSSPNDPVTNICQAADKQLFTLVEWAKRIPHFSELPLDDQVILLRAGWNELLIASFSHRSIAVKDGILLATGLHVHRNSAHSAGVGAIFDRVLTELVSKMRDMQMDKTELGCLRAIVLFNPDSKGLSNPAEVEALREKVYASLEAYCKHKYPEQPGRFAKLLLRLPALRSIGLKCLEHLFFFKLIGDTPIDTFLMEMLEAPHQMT
Peroxisome proliferator-activated receptor delta (Homo sapiens), sequence (Q03181 whole entry, looked up): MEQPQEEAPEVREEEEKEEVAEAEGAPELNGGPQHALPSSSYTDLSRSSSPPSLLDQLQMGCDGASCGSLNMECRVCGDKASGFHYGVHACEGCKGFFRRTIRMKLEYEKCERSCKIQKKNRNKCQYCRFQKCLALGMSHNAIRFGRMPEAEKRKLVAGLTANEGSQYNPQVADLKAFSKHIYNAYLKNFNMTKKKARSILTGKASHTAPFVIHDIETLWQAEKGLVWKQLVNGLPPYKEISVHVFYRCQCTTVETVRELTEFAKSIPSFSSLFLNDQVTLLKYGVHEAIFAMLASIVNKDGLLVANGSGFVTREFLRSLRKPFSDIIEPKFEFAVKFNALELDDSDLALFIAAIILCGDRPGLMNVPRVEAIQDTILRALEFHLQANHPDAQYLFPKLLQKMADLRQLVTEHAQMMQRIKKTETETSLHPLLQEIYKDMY
Glucocorticoid receptor (Homo sapiens), sequence (P04150 whole entry, looked up): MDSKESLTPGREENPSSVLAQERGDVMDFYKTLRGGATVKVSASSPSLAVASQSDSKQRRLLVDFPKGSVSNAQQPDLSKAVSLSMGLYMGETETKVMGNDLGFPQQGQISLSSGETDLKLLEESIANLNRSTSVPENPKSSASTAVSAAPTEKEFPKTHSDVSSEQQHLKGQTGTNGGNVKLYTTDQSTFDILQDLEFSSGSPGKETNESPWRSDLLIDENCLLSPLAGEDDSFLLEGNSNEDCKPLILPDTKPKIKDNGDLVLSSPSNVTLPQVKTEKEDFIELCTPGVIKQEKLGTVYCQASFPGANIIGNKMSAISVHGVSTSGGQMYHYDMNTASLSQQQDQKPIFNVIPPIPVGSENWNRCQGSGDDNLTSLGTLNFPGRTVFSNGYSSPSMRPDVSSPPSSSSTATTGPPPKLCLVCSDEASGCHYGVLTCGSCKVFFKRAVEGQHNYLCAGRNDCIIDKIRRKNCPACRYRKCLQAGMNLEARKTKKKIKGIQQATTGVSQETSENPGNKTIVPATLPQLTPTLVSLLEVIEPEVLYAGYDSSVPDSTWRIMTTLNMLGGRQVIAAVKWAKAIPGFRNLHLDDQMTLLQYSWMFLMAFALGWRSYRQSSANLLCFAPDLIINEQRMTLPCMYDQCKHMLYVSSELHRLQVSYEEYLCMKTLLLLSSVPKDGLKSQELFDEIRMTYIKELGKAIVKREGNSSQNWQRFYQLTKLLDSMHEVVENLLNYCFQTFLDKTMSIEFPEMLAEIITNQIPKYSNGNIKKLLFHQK
Peroxisome proliferator-activated receptor gamma (Homo sapiens), sequence (P37231 whole entry, looked up): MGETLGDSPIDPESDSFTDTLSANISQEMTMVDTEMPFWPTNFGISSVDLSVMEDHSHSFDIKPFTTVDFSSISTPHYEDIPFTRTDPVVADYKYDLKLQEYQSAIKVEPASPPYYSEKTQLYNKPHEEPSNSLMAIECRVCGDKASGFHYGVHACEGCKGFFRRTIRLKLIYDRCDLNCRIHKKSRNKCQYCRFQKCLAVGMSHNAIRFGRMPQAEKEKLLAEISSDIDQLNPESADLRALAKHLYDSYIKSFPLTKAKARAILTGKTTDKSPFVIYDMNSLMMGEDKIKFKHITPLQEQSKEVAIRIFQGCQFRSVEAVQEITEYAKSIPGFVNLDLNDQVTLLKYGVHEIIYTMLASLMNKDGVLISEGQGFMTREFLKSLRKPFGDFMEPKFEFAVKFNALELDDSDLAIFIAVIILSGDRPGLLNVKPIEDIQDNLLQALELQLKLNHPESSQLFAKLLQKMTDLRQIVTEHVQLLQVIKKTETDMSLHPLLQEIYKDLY
Vitamin D3 receptor (Homo sapiens), sequence (P11473 whole entry, looked up): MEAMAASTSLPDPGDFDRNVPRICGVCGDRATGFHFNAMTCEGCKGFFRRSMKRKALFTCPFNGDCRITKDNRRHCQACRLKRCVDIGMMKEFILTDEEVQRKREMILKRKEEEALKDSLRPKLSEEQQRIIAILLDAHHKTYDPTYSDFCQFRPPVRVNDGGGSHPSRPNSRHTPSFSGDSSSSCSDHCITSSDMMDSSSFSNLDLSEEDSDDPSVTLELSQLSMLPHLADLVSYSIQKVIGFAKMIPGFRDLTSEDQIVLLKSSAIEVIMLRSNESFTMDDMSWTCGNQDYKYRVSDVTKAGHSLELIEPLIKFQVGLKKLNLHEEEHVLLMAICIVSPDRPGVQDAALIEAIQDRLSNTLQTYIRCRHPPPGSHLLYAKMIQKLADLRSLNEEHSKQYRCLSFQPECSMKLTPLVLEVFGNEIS

| SMILES | outcome [1] | activation [2] | outcome [3] | max response [4] | Potency [5] | outcome [6] | outcome [7] | outcome [8] | outcome [9] | max response [10] | outcome [11] | outcome [12] | max response [13] [%] | max response [14] | activity change % (negative = inhibition) [15] | Potency [16] | activation [17] | Potency [18] | Potency [19] | activation [20] |
| --- | --- | --- | --- | --- | --- | --- | --- | --- | --- | --- | --- | --- | --- | --- | --- | --- | --- | --- | --- | --- |
| C=Cc1ccccc1C=C | inactive | 2.03% (inactive) | inactive | -7.99% | inactive | inactive | inactive | inactive | inactive | -7.36% | inactive | inactive | -3.83 | -4.16% (inactive) | -4.38% (inactive) | inactive | -1.45% (inactive) | – | – | – |
| CCCCCCCN | inactive | 4.22% (inactive) | inactive | 31.2% | inactive | inactive | inactive | inactive | – | -16.2% | inactive | inactive | 3.38 | -5.49% (inactive) | 3.05% (inactive) | inactive | -0.0412% (inactive) | inactive | – | – |
| Cc1ccc(S(=O)(=O)NC2CCCCC2)cc1 | inactive | -3.36% (inactive) | inactive | 42.4% | inactive | inactive | – | – | – | -12.2% | inactive | inactive | -7.45 | 11.2% (inactive) | -0.348% (inactive) | inactive | -2.24% (inactive) | inactive | inactive | -0.807% (inactive) |
| Cc1ccc2oc(=O)ccc2c1 | inactive | -1.61% (inactive) | inactive | 1.44% and 30.5% | inactive | inactive | inactive | inactive | inactive | 0.296% and 3.97% | inactive | inactive | -0.906 | -15.9% (inactive) | -13% (inactive) and 13.3% (inactive) | inactive | – | inactive | 8.63 µM (active) | -0.483% (inactive) and -1.78% (inactive) |
| CN(C)CCCNCCCN | inactive | -1.86% (inactive) | inactive | -8.47% | inactive | inactive | inactive | inactive | inactive | -7.09% | inactive | – | -5.37 | 0.789% (inactive) | – | inactive | -2.59% (inactive) | inactive | – | – |
| CCCCC(CC)CO (configuration not stated) | inactive | -4.31% (inactive) | inactive | -4.39% | inactive | inactive | – | inactive | inactive | -6.11% | inactive | inactive | -1.2 | 16% (inactive) | -6.25% (inactive) | inactive | -4.64% (inactive) | inactive | inactive | -1.43% (inactive) |
| CC(N)CN (configuration not stated) | inactive | -2.03% (inactive) | inactive | 4.9% | inactive | inactive | – | – | inactive | -2.32% | inactive | inactive | -2.44 | 12.6% (inactive) | -4.82% (inactive) | inactive | -0.238% (inactive) | – | inactive | 0.0382% (inactive) |
| COC(=O)CCC(=O)OC | inactive | -3.79% (inactive) | inactive | -38.8% | inactive | inactive | inactive | inactive | inactive | -2.46% | inactive | inactive | 1.7 | – | 1.67% (inactive) | inactive | -2.9% (inactive) | inactive | inactive | 0.407% (inactive) |
| CC(=O)CC(C)C | inactive | 21.2% (inactive) | inactive | 19.2% | inactive | inactive | – | inactive | inactive | -6.71% | inactive | inactive | -1.65 | 12.3% (inactive) | -3.32% (inactive) | – | -2.45% (inactive) | inactive | inactive | 0.24% (inactive) |
| C=CCCCCCC | inactive | 7.84% (inactive) | inactive | – | – | inactive | inactive | inactive | inactive | -14% | inactive | inactive | 0.804 | -6.3% (inactive) | -3.79% (inactive) | inactive | -2.89% (inactive) | inactive | – | – |
| O=C(O)CCSSCCC(=O)O | inactive | -5.98% (inactive) | inactive | 29.9% | inactive | inactive | – | inactive | inactive | 1.51% | inactive | – | -12 | -2.74% (inactive) | -3.23% (inactive) | inactive | – | inactive | inactive | -1.14% (inactive) |
| FB(F)F | inactive | 3.97% (inactive) | inactive | 9.97% | – | inactive | inactive | inactive | inactive | -9.29% | inactive | inactive | 16.6 | -6.25% (inactive) | 15.2% (inactive) | inactive | – | inactive | inactive | 5.29% (inactive) |
| CCC(C)=O | inactive | -3.19% (inactive) | inactive | -36.3% | – | inactive | – | inactive | inactive | -3% | inactive | inactive | -3.56 | 0.0353% (inactive) | -18.3% (inactive) | inactive | -2.15% (inactive) | – | inactive | -1.44% (inactive) |
